Reference: PubChem BioAssay (NCI)
Compounds without any hit were thinned out: in the full panel of roughly 79,000, 15% have a hit. The source made the active and inactive calls. No stated cut-off is given here; in the data, active means growth inhibition above about 70%; inactive means the rest.

assay: NCI Yeast Anticancer Drug Screen. Data for the mlh1 rad18 strain (AID 175); details: S. cerevisiae mlh1 rad18 strain growth inhibition; at 50.0 µM (retest, dose inferred, filed as 5.0); hits give high values
Summary of the method: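 A repair-deficient yeast strain is exposed to test compound, and growth is scored relative to vehicle-treated controls.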

Row | Compound | growth inhibition
1 | NC1=NC2=C(CCCC2)C(c2cccs2)S1 (configuration not stated) | 92% (active)
2 | CCC(C)(C)NCCCCCNc1cc(OC)cc2cccnc12 | 16% (inactive)
3 | C/C(=N\NC(=S)Nc1ccc([N+](=O)[O-])cc1)c1nc2ncccc2[nH]1 | 92% (active)
4 | COC(=O)c1ccc(SCC(=O)c2ccc([N+](=O)[O-])o2)cc1 | 79% (active)
5 | CCCCCCCCCCCC(=O)OCCOP(=O)(OCC)OCC | 98% (active)
6 | COc1cccc2c1S(=O)(=O)C(c1ccccc1)=CC2=O | 99% (active)
7 | CC(C)(C)c1ccc(-n2c3nc(=O)n(-c4ccccc4C(F)(F)F)c(=O)c-3cc3ccccc32)cc1 | 98% (active)
8 | CCOC(=O)c1cc(C)ccc1-c1ccc(C)cc1C(=O)OCC | 28% (inactive)
9 | NC(=O)C1C(=O)c2cccc3c2C1(Br)C(Br)CCC3 (configuration not stated) | 99% (active)
10 | COC(=O)/C(=C/C=C(c1ccccc1)c1ccccc1)N(C(C)=O)C(C)=O | 39% (inactive)
11 | Cc1ccc(C2COc3cc(O)c(O)cc3C2)cc1 (configuration not stated) | 99% (active)
12 | COc1cc(C2=NCCO2)cc(OC)c1OC | -117% (inactive)
13 | O=C1c2cccc3cc([N+](=O)[O-])cc(c23)C(=O)N1O | 71% (active)
14 | CCOc1ccccc1C(=O)Oc1cccc(C)c1 | 17% (inactive)
15 | CCNc1cc(N)[n+](CC)c2n[nH]c(/N=C/c3cc(Cl)cc(Cl)c3O)c12 | 78% (active)
16 | CC(=O)OC1=Cc2ccccc2C(c2ccccc2)c2ccccc21 (configuration not stated) | 53% (inactive)
17 | CCOC(=O)c1[nH]c(Br)c(-c2ccc(OC)c(OC)c2)c1Br | 97% (active)
